Compounds with a hit are over-represented: about 28% of the library has one in this group of screens.
CYP2C19 activ: human CYP2C19 activators, primary screen, biochemical, luminescence. 96,000 tested, under 10 active. activation factor at 5 µM. Cytochrome P450 2C19 (Homo sapiens), P33261. recombinant CYP2C19, luciferin-H EGE luminescence; active compounds read high; 0 = fully inhibited enzyme, 1 = untreated enzyme;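 active = activation factor of at least 2 at 5 µM in the primary screen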
CYP2C19 inh: blockers of cytochrome P450 2C19 activity – biochemical, luminescence, ADME assay, primary screen; P33261; CYP2C19 Supersomes, luciferin-H EGE luminescence, 30 min; inhibition, % at 5 µM; actives 21% (n = 96,000); AID 778, 2007;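 active = CYP2C19 inhibition above a set limit at 5 µM in the primary screen, cut at about 50% in these data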
Mac1 fbg enh: enhancers of CD11b/CD18 adhesion to fibrinogen, primary screen, K562 cells, luminescence; Integrin beta-2 (Homo sapiens) + Integrin alpha-M (Homo sapiens), P05107+P11215; ATPlite luminescence; activation, % at 10 µM; actives 0.07% (n = 93,000);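 active = 10 µM primary screen giving 50% or more activity, confirmed by 40% or more on retest at that dose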
CYP2C9 inh: blockers of cytochrome P450 2C9 activity – biochemical, luminescence, ADME assay, primary screen | CYP2C9 Supersomes, luciferin-H conversion | inhibition, % at 5 µM | actives 20% (n = 96,000) | AID 777, 2007 | P11712;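 active = blocking of liver enzyme CYP2C9 beyond about 50% at 5 µM, limit read from the data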
Target sequence (P11712 whole entry, looked up): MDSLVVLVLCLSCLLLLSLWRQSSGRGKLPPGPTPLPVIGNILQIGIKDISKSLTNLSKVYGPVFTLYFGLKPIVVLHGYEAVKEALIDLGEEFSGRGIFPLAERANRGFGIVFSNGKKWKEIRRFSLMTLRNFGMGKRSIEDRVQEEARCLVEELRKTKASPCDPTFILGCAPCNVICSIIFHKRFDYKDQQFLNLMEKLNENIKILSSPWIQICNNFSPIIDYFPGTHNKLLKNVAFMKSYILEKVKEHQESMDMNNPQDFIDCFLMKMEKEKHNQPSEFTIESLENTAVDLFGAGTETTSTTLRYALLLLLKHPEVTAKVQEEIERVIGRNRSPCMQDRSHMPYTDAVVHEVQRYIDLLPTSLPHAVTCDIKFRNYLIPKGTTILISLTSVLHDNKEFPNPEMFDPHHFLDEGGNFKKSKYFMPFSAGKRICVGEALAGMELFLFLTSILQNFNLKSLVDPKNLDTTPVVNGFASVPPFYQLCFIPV
Mac1 fbg inh: inhibitors of CD11b/CD18 adhesion to fibrinogen, primary screen, K562 cells, luminescence | inhibition, % at 10 µM | ATPlite luminescence; Mn2+ added to activate the integrin | actives 0.54% (n = 93,000);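 active = primary inhibition of 50% or more at 10 µM, then 40% or more on retest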
CYP2C9 activ: human CYP2C9 activators, primary screen, biochemical, luminescence | actives 1.4% (n = 96,000) | recombinant CYP2C9, luciferin-H conversion; active compounds read high; factor 1 = untreated enzyme, 0 = blocked | activation factor at 5 µM | AID 1024, 2008;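 active = activation factor of 2 or more for CYP2C9 at a 5 µM dose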
Hits are given with their value; – = inactive; · = not tested or not shown.

SMILES | CYP2C19 activ | CYP2C19 inh | Mac1 fbg enh | CYP2C9 inh | Mac1 fbg inh | CYP2C9 activ
N#CC1=C(N)N=C(SCc2ccccc2)C(C(N)=O)C12CCCCC2 (stereo not drawn) | – | – | · | – | · | –
Cc1ccc(NC(=O)CCC(=O)NNC(=O)Cc2ccccc2)cc1C | – | – | · | – | · | –
CCc1cccc(NC2c3ccccc3C(=O)N2c2ccc(C)cn2)c1 (stereo not drawn) | – | 85 | – | 50 | – | –
Cc1ccc(Cc2nc(-c3ccccn3)no2)cc1 | – | – | · | – | · | –
Cc1ccccc1NC(=O)CSc1nc(COc2ccccc2)nc2ccccc12 | – | 76 | · | 95 | · | –
Cc1cc(C(=O)NCCC(c2ccccc2)c2ccccc2)c(C)o1 | – | 93 | – | 98 | – | –
Cc1cc(C)n2nc(SCC(=O)c3cc(C)n(-c4cc(C)on4)c3C)nc2n1 | – | – | – | – | – | –
Cc1ccc(Cl)cc1N1CCN(C(=O)CN2C(=O)c3cccc4cccc2c34)CC1 | – | – | – | – | – | 2
CC(C)NS(=O)(=O)c1cccc2nsnc12 | – | – | – | – | – | –
O=C(NCCOc1cccc(Cl)c1Cl)c1cc(-n2cnnc2)ccc1Cl | – | 70 | – | 54 | – | –
CCCN(CCC)S(=O)(=O)c1ccc(C(=O)N2CCOCC2)cc1 | – | – | – | – | – | –
COc1ccccc1C/C(N)=N/OC(=O)c1cccc([N+](=O)[O-])c1 | – | – | – | – | – | 2.4
CCN1CCN(C(=O)C2CCN(S(=O)(=O)c3cccc4cccnc34)CC2)CC1 | – | – | – | – | – | –
CCCCC1CC(CSc2ncn[nH]2)OC1=O (stereo not drawn) | – | 80 | – | – | – | –
c1ccc(-n2ncc3c(N4CCCCC4)ncnc32)cc1 | – | 83.4 | – | 81.5 | 59.0 | –
CCN1CNC(=S)N(C(C)c2ccccc2)C1 (stereo not drawn) | · | · | – | · | – | ·
CCOC(=O)Cc1csc(N)n1 | – | – | – | – | – | –
COc1ccc(OC)c(-c2nc3c(C)n[nH]c(=O)c3[nH]2)c1 | – | – | – | – | – | –
CCc1ccc(NC(=O)N(CCCN2CCOCC2)Cc2cccs2)cc1 | – | – | – | 58.8 | – | –
Cc1ccc(N(CC(=O)Nc2cc(Cl)ccc2Oc2ccccc2)S(C)(=O)=O)cc1C | – | 99 | – | 98 | – | –
O=C(CSc1nnc2scc(-c3ccc(Cl)cc3)n12)NCc1ccc2c(c1)OCO2 | – | – | – | – | – | –
CC(C)N(C(=O)CSc1nnc(CN2CCCCCC2=O)n1-c1ccccn1)C(C)C | – | – | – | – | – | –
CC(C)N1CC(O)=C(c2nc3ccccc3[nH]2)C1=N | – | 54 | – | – | – | –
C=CCN1C(=O)C(CC(=O)O)SC1=Nc1c(C)n(C)n(-c2ccccc2)c1=O (stereo not drawn) | – | – | – | – | – | –
CC1CCCN(C(c2cccs2)c2nnnn2Cc2ccccc2)C1 (stereo not drawn) | – | 86 | – | – | – | –
SMILES | CYP2C19 activ | CYP2C19 inh | Mac1 fbg enh | CYP2C9 inh | Mac1 fbg inh | CYP2C9 activ
N/C(=N\c1nc2c(c(=O)[nH]1)CCCC2)Nc1ccccc1Sc1ccccc1 | – | – | – | 63.3 | – | –
CCOc1ccc(NC(=O)c2ccccc2NC(=O)CN(C)CC(=O)Nc2ccc(C)cc2)cc1 | – | 93.8 | – | 96.6 | – | –
COc1ccc(/C=C\C(=O)Oc2cccc(/C=N/NC(=O)Cc3ccc(OC)c(OC)c3)c2)cc1 | · | · | – | · | – | ·
CN1C(=O)CSc2ccc(NC(=O)NCCC3=CCCCC3)cc21 | – | – | – | – | – | –
CC(C)C(=O)NC(Nc1ccccc1F)C(Cl)(Cl)Cl (stereo not drawn) | – | 54 | · | 59 | · | –
Cc1ccsc1/C=N/N1CCN(C2c3ccccc3-c3ccccc32)CC1 | – | – | · | 88.1 | · | –
COC(=O)c1ccc(N2C(=O)CC(N3CCC(O)(c4ccc(Br)cc4)CC3)C2=O)cc1 (stereo not drawn) | – | – | – | – | – | –
Cc1ccc(S(=O)(=O)NC2CCCC(C(=O)O)C2)cc1 (stereo not drawn) | – | – | – | – | – | –
COc1ccc(Cl)cc1C(=O)Nc1ccc(S(=O)(=O)N2CCCC2)cc1 | – | – | – | – | – | –
COc1ccc(-n2nnnc2SCC(=O)N2C(C)CCCC2C)c(OC)c1 (stereo not drawn) | – | 75.4 | – | – | – | –
